Test results taken from the supplement of paper PMC7695840.
Structures can show the parent of a compound that is named as a salt.

Assays:
[1] = tested on: Staphylococcus aureus MW2 delta-mecA (mecA-); assay: normalized GFP fluorescence (growth of mecA- strain) (fraction of control range); higher = more growth of mecA- strain; details: compound concentration: 150 uM; cefoxitin: subinhibitory; fluorescent label: GFP
Method in brief: (§1)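 Pre-induced S. aureus MW2 cells carrying the gene (DsRed) and deletion cells lacking it (GFP) were combined 1:1 in LB containing a subinhibitory antibiotic dose set each day, then dispensed at 5 µL/well onto 150 μM compound (1.5% DMSO) in 1536-well plates as a single replicate. After 20 h at 37 °C and 90% humidity without shaking, DsRed (540/590) and GFP (485/520) were read. Each channel was scaled per plate between the medians of the single-strain controls, and plates with high untreated ratios and rows with DsRed/GFP >10 were excluded.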

[2] = tested on: Staphylococcus aureus MW2 (mecA+); assay: normalized DsRed fluorescence (growth of mecA+ strain) (fraction of control range); higher = more growth of mecA+ strain; details: compound concentration: 150 uM; cefoxitin: subinhibitory; fluorescent label: DsRed
Method in brief: as §1

| SMILES | normalized GFP fluorescence [1] | normalized DsRed fluorescence [2] |
| --- | --- | --- |
| CCS(=O)(=O)N1CC(CC#N)(n2cc(-c3ncnc4[nH]ccc34)cn2)C1 | 0.236 | 1.85 |
| Nc1ccn([C@@H]2CS[C@H](CO)O2)c(=O)n1 | 0.367 | 0.767 |
| COc1ccc2[nH]cc(CCNC(C)=O)c2c1 [Melatonin] | 0.484 | 0.734 |
| CN1[C@@H]2CC[C@H]1C[C@@H](OC(=O)c1c[nH]c3ccccc13)C2 [Tropisetron] | 0.528 | 0.582 |
| O=C1CCc2cc(OCCCCc3nnnn3C3CCCCC3)ccc2N1 | 0.533 | 0.561 |
| NC[C@@H]1O[C@@H](O[C@H]2[C@H](O)[C@@H](O[C@H]3O[C@H](CO)[C@@H](O)[C@H](N)[C@H]3O)[C@H](N)C[C@@H]2N)[C@@H](O)[C@H](O)[C@H]1O | 0.472 | 0.795 |
| CN(C)[C@@H](CCOc1cccc2ccccc12)c1ccccc1 [Dapoxetine hydrochloride (Priligy)] | -0.00645 | 1.15 |
| CN1CCN(C2=Nc3cc(Cl)ccc3Nc3ccccc32)CC1 [Clozapine (Clozaril)] | 0.0909 | 1.01 |
| O=C1CCC(N2C(=O)c3ccccc3C2=O)C(=O)N1 (configuration not stated) | 0.261 | 0.635 |
| C[C@@H]1O[C@@H](OC[C@H]2O[C@@H](Oc3c(-c4ccc(O)c(O)c4)oc4cc(O)cc(O)c4c3=O)[C@H](O)[C@@H](O)[C@@H]2O)[C@H](O)[C@H](O)[C@H]1O [Rutin (Rutoside)] | 0.394 | 0.725 |
| CN1CCC[C@@H]1Cc1c[nH]c2ccc(CCS(=O)(=O)c3ccccc3)cc12 | 0.194 | 0.948 |
| Nc1nc2[nH]cnc2c(=S)[nH]1 | 0.329 | 1.33 |
| COc1cc(C(=O)NS(=O)(=O)c2ccccc2C)ccc1Cc1cn(C)c2ccc(NC(=O)OC3CCCC3)cc12 [Zafirlukast (Accolate)] | -0.00168 | 0.0292 |
| c1ccc2[nH]c(-c3cscn3)nc2c1 | 0.302 | 0.444 |
| N=C(N)NC(=N)NCCc1ccccc1 | 0.435 | 0.624 |
| Cn1c(=O)c2c(ncn2CC2OCCO2)n(C)c1=O | 0.29 | 1.05 |
| C[N+]1(C)[C@@H]2C[C@@H](OC(=O)C(O)(c3cccs3)c3cccs3)C[C@H]1[C@@H]1O[C@@H]12 [Tiotropium Bromide hydrate] | 0.394 | 0.674 |
| CCCCc1nc(Cl)c(CO)n1Cc1ccc(-c2ccccc2-c2nnn[nH]2)cc1 | 0.297 | 0.864 |
| O=C(O)COCCN1CCN(C(c2ccccc2)c2ccc(Cl)cc2)CC1 (configuration not stated) | 0.0457 | 0.556 |
| CC(=O)OCC(=O)[C@@]12OC3(CCCC3)O[C@@H]1C[C@H]1[C@@H]3CCC4=CC(=O)C=C[C@]4(C)[C@@]3(F)[C@@H](O)C[C@@]12C | 0.197 | 0.883 |
| CC(C)(Oc1ccc(CCNC(=O)c2ccc(Cl)cc2)cc1)C(=O)O | 0.407 | 0.804 |
| CC(C(=O)O)c1cccc(Oc2ccccc2)c1 (configuration not stated) | 0.136 | 0.467 |
| CN[C@@H]1[C@H](O[C@H]2[C@H](O[C@H]3[C@H](O)[C@@H](O)[C@H](NC(=N)N)[C@@H](O)[C@@H]3NC(=N)N)O[C@@H](C)[C@]2(O)CO)O[C@@H](CO)[C@H](O)[C@H]1O | 0.292 | 0.832 |
| Clc1ccc(CCC(Cn2ccnc2)Sc2c(Cl)cccc2Cl)cc1 (configuration not stated) | -0.00294 | 0.01 |
| C[n+]1ccccc1C=NO | 0.166 | 0.637 |
| CC(C)(C)NC[C@H](O)COc1nsnc1N1CCOCC1 | 0.208 | 0.811 |

| SMILES | normalized GFP fluorescence [1] | normalized DsRed fluorescence [2] |
| --- | --- | --- |
| OC(CCN1CCCCC1)(c1ccccc1)C1CC2C=CC1C2 (configuration not stated) [Biperiden hydrochloride] | 0.119 | 0.714 |
| NC(=O)c1cccnc1 [Nicotinamide (Niacinamide)] | 0.478 | 0.458 |
| C[C@@H]1C[C@H]2[C@@H]3CCC4=CC(=O)C=C[C@]4(C)[C@@]3(Cl)[C@@H](O)C[C@]2(C)[C@@]1(OC(=O)c1ccco1)C(=O)CCl | 0.456 | 1.18 |
| NC[C@H]1O[C@H](O[C@H]2[C@H](O[C@@H]3O[C@H](CO)[C@@H](O)[C@H]3O)[C@@H](O)[C@H](N)C[C@@H]2N)[C@H](N)[C@@H](O)[C@@H]1O | 0.457 | 0.685 |
| NCc1ccc(S(N)(=O)=O)cc1 | 0.22 | 0.71 |
| CC(=O)OCC(=O)[C@@]1(O)CC[C@H]2[C@@H]3CCC4=CC(=O)CC[C@]4(C)[C@@]3(F)[C@@H](O)C[C@@]21C | 0.287 | 0.642 |
| COC(=O)Nc1nc2cc(Sc3ccccc3)ccc2[nH]1 | 0.378 | 0.601 |
| CCN(CCO)CCCC(C)Nc1ccnc2cc(Cl)ccc12 (configuration not stated) | 0.323 | 1.33 |
| CC(=O)c1ccc2c(c1)N(CCCN1CCN(CCO)CC1)c1ccccc1S2 | 0.252 | 1.08 |
| Oc1ncnc2[nH]ncc12 | 0.524 | 0.531 |
| CC(=O)O[C@@]12CO[C@@H]1C[C@H](O)[C@@]1(C)C(=O)[C@H](O)C3=C(C)[C@@H](OC(=O)[C@H](O)[C@@H](NC(=O)OC(C)(C)C)c4ccccc4)C[C@@](O)([C@@H](OC(=O)c4ccccc4)[C@H]21)C3(C)C [Docetaxel (Taxotere)] | 0.11 | 0.768 |
| CC(C)OC(=O)OCOP(=O)(CO[C@H](C)Cn1cnc2c(N)ncnc21)OCOC(=O)OC(C)C [Tenofovir Disoproxil Fumarate] | 0.238 | 0.514 |
| Nc1nc(NC2CC2)c2ncn([C@H]3C=C[C@@H](CO)C3)c2n1 | 0.288 | 0.69 |
| CCCCOc1ccc(C(=O)CCN2CCCCC2)cc1 | 0.00391 | 0.36 |
| CN(Cc1cc(Br)cc(Br)c1N)C1CCCCC1 | 0.459 | 0.919 |
| CC(C)(O)c1ccccc1CC[C@@H](SCC1(CC(=O)O)CC1)c1cccc(/C=C/c2ccc3ccc(Cl)cc3n2)c1 | -0.0136 | 0.632 |
| Cc1ccccc1N1C(=O)c2cc(S(N)(=O)=O)c(Cl)cc2NC1C (configuration not stated) | 0.113 | 1.33 |
| CC(C)(C)NCC(O)c1ccc(O)c(CO)c1 (configuration not stated) [Salbutamol sulfate (Albuterol)] | 0.318 | 0.695 |
| Cc1[nH+]cc(COP(=O)([O-])[O-])c(CN(CCN(CC(=O)[O-])Cc2c(COP(=O)([O-])O)c[nH+]c(C)c2O)CC(=O)[O-])c1O.[Mn].[Na+].[Na+].[Na+] | 0.415 | 0.481 |
| CNCC[C@H](Oc1cccc2ccccc12)c1cccs1 | -0.0294 | 0.838 |
| CN(C)CCC[C@@]1(c2ccc(F)cc2)OCc2cc(C#N)ccc21 | 0.12 | 0.762 |
| COc1cc2nccc(Oc3ccc(NC(=O)Nc4cc(C)on4)c(Cl)c3)c2cc1OC [Tivozanib (AV-951)] | 0.445 | 1.09 |
| C#C[C@]1(O)CC[C@H]2[C@@H]3CCC4=CC(=O)CC[C@@H]4[C@H]3CC[C@@]21C [Norethindrone (Norethisterone)] | 0.268 | 0.621 |
| CCCN(CCC)CCc1cccc2c1CC(=O)N2 | 0.224 | 1.03 |
| CCCCCCNC(=O)n1cc(F)c(=O)[nH]c1=O [Carmofur] | 0.605 | 0.452 |
| CC(C)C(=O)Nc1ccc([N+](=O)[O-])c(C(F)(F)F)c1 | 0.121 | 1.4 |

| SMILES | normalized GFP fluorescence [1] | normalized DsRed fluorescence [2] |
| --- | --- | --- |
| COc1nc(N)nc2c1ncn2[C@@H]1O[C@H](CO)[C@@H](O)[C@@H]1O [Nelarabine (Arranon)] | 0.298 | 0.855 |
| O=c1[nH]cnc2c1ncn2[C@@H]1O[C@H](CO)[C@@H](O)[C@H]1O [Inosine] | 0.197 | 0.97 |
| COCCCOc1ccnc(C[S+]([O-])c2nc3ccccc3[nH]2)c1C (configuration not stated) | 0.186 | 0.865 |
| CCOC(=O)[C@H](CCc1ccccc1)N[C@@H](C)C(=O)N1CCC[C@H]1C(=O)O | 0.325 | 0.611 |
| CCN(CCCc1ccccc1)CCCc1ccccc1 | 0.1 | 1.17 |
| CCCNC(C)C(=O)Nc1c(C)csc1C(=O)OC (configuration not stated) [Articaine HCl] | 0.567 | 0.672 |
| CC(C)[N+](C)(CCOC(=O)C1c2ccccc2Oc2ccccc21)C(C)C | 0.295 | 0.691 |
| CCOC(=O)O[C@]1(C(=O)OCCl)CC[C@H]2[C@@H]3CCC4=CC(=O)C=C[C@]4(C)[C@H]3[C@@H](O)C[C@@]21C [Loteprednol etabonate] | 0.281 | 0.603 |
| Cc1cc(-c2ccccc2)nnc1NCCN1CCOCC1 | 0.44 | 0.611 |
| CC1=C(CC(=O)O)c2cc(F)ccc2/C1=C\c1ccc([S+](C)[O-])cc1 (configuration not stated) | 0.33 | 0.476 |
| Clc1ccc2c(c1)CCc1cccnc1C2=C1CCNCC1 [Desloratadine] | 0.102 | 0.936 |
| CC(C)(C#N)c1cc(Cn2cncn2)cc(C(C)(C)C#N)c1 | 0.351 | 0.796 |
| COc1ccc(O)cc1 | 0.353 | 0.504 |
| NS(=O)(=O)c1cc2c(cc1C(F)(F)F)NC(Cc1ccccc1)NS2(=O)=O (configuration not stated) | 0.428 | 0.653 |
| CC(C)Cn1cnc2c(N)nc3ccccc3c21 | 0.18 | 1.09 |
| CN(C)CCCN1c2ccccc2CCc2ccc(Cl)cc21 | -0.0283 | 0.939 |
| N#C[C@@H]1C[C@@H]2C[C@@H]2N1C(=O)[C@@H](N)C12CC3CC(CC(O)(C3)C1)C2 | 0.824 | 0.518 |
| CS(=O)(=O)c1ccc(C2=C(c3ccccc3)C(=O)OC2)cc1 | 0.195 | 0.89 |
| CN[C@@H]1[C@@H](O)[C@@H](O[C@@H]2[C@@H](O)[C@H](O[C@H]3OC(CN)=CC[C@H]3N)[C@@H](N)C[C@H]2N)OC[C@]1(C)O | 0.511 | 0.916 |
| COc1cc2c(cc1OC)C(=O)C(CC1CCN(Cc3ccccc3)CC1)C2 (configuration not stated) | 0.341 | 0.564 |
| NC(=O)OCC(COC(N)=O)c1ccccc1 [Felbamate] | 0.382 | 0.864 |
| O=C(Nc1c(Cl)cncc1Cl)c1ccc(OC(F)F)c(OCC2CC2)c1 [Roflumilast (Daxas)] | 0.368 | 0.773 |
| O=C(OCc1ccccc1)c1ccccc1 | 0.269 | 0.596 |
| Nc1ccc(C(=O)O)cc1 | 0.617 | 0.958 |
